High-throughput results (PubChem BioAssay)
HCMV antiviral – inhibitors of human cytomegalovirus; AID 1259415; HFF cells, HCMV-luciferase reporter, 72 h; stronger effect = lower value; activity change, negative = inhibition, % at 57.5 µM; 410,000 compounds, 4.5% hits; in the data active = activity change below about -60%; inconclusive = no clear call, values can overlap the other calls; inactive = above about -39%
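Luciferase read-out from HCMV-luciferase-infected HFFs (MOI 1 PFU/cell) 72 h post infection at 37C; compounds added after 16 h cell attachment; activity normalized between buffer-only basal and Salinomycin (10uM) inhibitor controls.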
Lassa entry inh – Lassa virus entry inhibition. Lassa virus pseudotype entry inhibition, cell reporter. 300,000 compounds, 1.2% hits. Potency, µM (top dose mostly 37.9 µM), most hits filed as inhibitors; calls by dose curve; tested in HEK293 cells; also: nearly all actives have a fitted effect of over 50% in size
FMDV antiviral – blocks foot and mouth disease virus. FMDV antiviral cell-based qHTS. Potency, µM (series often up to 57.9 µM), most hits filed as inhibitors. 410,000 compounds, 1.2% hits. AID 1159524; calls by dose curve; tested in HEK293T cells; also: read-out not given here; nearly all actives have a fitted effect of over 45% in size
MARV entry inh – blocks Marburg virus binding to or entry into cells. Marburg virus pseudotyped entry inhibition, cell reporter. Potency, µM (series often up to 37.8 µM), most hits filed as inhibitors. 300,000 compounds, 1.8% hits. AID 540276; calls by dose curve; tested in HEK293 cells
Of the large screens only hits and unclear results are named; the others gave an inactive call; ! = not confirmed by another sample. Only some compounds are listed: those with a hit (about 6.2% of all), similar ones and a draw of the others.

COc1ccc2c(c1)C(n1cccc1)C(=O)N2C (stereo unspecified)	none (no result: Lassa entry inh, FMDV antiviral, MARV entry inh)
COc1ccc(OC)c(-c2csc(NC(=O)Cc3cccs3)n2)c1	Lassa entry inh 0.316µM
CC1CC(OC(=O)c2ccccc2O)CC(C)(C)C1 (stereo unspecified)	none (no result: HCMV antiviral, Lassa entry inh, MARV entry inh)
NC[C@H](O)c1cc(O)c(O)cc1F	none (no result: HCMV antiviral, Lassa entry inh, FMDV antiviral)
COc1ccccc1NC(=O)CSc1nnc(COc2ccc(Cl)cc2)n1Cc1ccco1	none
COc1ccc(-c2nnc(SCC(=O)N(Cc3ccccc3)C(C)(C)C)o2)cc1OC	HCMV antiviral -95, Lassa entry inh inconclusive, FMDV antiviral 11µM, MARV entry inh inconclusive
CN(C)S(=O)(=O)c1cccc(NC(=O)CSc2ncnc3ccccc23)c1	Lassa entry inh inconclusive, FMDV antiviral inconclusive, MARV entry inh inconclusive
CCOc1ccc(C(=O)/C=C/c2cc(OC)c(OC)c(OC)c2)cc1	HCMV antiviral -88, Lassa entry inh inconclusive, FMDV antiviral inconclusive, MARV entry inh inconclusive
CC(C)(C)C(=O)/C(=C/c1ccc(Cl)cc1)n1cncn1	HCMV antiviral -102, FMDV antiviral 16µM (no result: Lassa entry inh, MARV entry inh)
Cc1nc(Nc2ccc(C(=O)O)cc2)sc1-c1ccccc1	Lassa entry inh inconclusive, FMDV antiviral 7.1µM, MARV entry inh inconclusive
COc1ccccc1Cn1c(C)nc2ccccc21	FMDV antiviral inconclusive
COc1ccc(OC)c(-c2csc(NC(=O)Cc3ccccc3)n2)c1	Lassa entry inh inconclusive, MARV entry inh inconclusive
Cc1ccc2c(c1)c(=O)c1ccccc1n2CCCC(=O)Nc1ccc(C)c(C)c1	HCMV antiviral -61, Lassa entry inh inconclusive, FMDV antiviral inconclusive (no result: MARV entry inh)
COc1ccc(C(NC(=O)C2CCN(CCCOc3ccccc3)CC2)c2cccs2)cc1 (stereo unspecified)	HCMV antiviral -103 (no result: Lassa entry inh, MARV entry inh)
O=C(CC1CC1)N1CC(=O)N2[C@@H](CO)[C@@H](c3ccc(Br)cc3)[C@@H]2C1	none (no result: Lassa entry inh, FMDV antiviral, MARV entry inh)
C#C[C@]1(O)CCC2C3C(=O)C=C4C(Cl)=CCC[C@]4(C)C3CC[C@@]21C (stereo partly specified)	HCMV antiviral -79.7
Cc1cccc(N2CCN(Cc3cc(=O)oc4cc(C)ccc34)CC2C)c1 (stereo unspecified)	HCMV antiviral -66
CCOc1ccc(NC(=O)C2CCC(CNS(=O)(=O)c3ccc4c(c3)CCCC(=O)N4)CC2)cc1 (stereo unspecified)	FMDV antiviral inconclusive (no result: MARV entry inh)
Cc1cc(NC(=O)c2ccccc2F)n(-c2nc3ccccc3[nH]2)n1	none
CCOc1ccc(CNCc2c(C(=O)O)n(Cc3ccccc3F)c3cc(OC)ccc23)cc1	none (no result: MARV entry inh)
COCCn1c(SCC(=O)Nc2cc(C)on2)nc2ccccc2c1=O	none (no result: Lassa entry inh, MARV entry inh)
COC(=O)[C@H](C)N1CC=CCOc2c(Cl)cc(Cl)cc2[S+]1(=O)[O-]	none (no result: HCMV antiviral, FMDV antiviral, MARV entry inh)
Cc1ccc(NC(=O)CCc2c[nH]c3ccccc23)nc1	HCMV antiviral -74, Lassa entry inh inconclusive, MARV entry inh inconclusive
Cc1ccc(C)c(S(=O)(=O)c2nnn3c2nc(Nc2ccc(C)c(C)c2)c2ccccc23)c1	none (no result: Lassa entry inh)
O=C(Nc1ccc(Br)cc1)c1ccc(F)c(S(=O)(=O)N2CCN(c3ccccn3)CC2)c1	HCMV antiviral -89, Lassa entry inh inconclusive, FMDV antiviral inconclusive, MARV entry inh inconclusive
COCCCNC(=O)C1CCN(Cc2cc3ccccc3n2Cc2cccc(C)c2)CC1	none (no result: MARV entry inh)
COc1ccccc1C1CN(Cc2cccnc2)Cc2ccccc2O1 (stereo unspecified)	none (no result: HCMV antiviral, Lassa entry inh, MARV entry inh)
N#Cc1cccc(C(=O)C(=O)N2CCC(c3ccccc3)CC2)c1	none (no result: Lassa entry inh, MARV entry inh)
CCc1ccc(NC(=O)CC2C(=O)N(c3ccc(OC)cc3)C(=O)N2Cc2ccc(OC)cc2)cc1 (stereo unspecified)	HCMV antiviral inconclusive (no result: MARV entry inh)
Cc1cc(C(=O)OC(C)C(=O)Nc2nc(-c3ccccc3)cs2)c(C)o1 (stereo unspecified)	Lassa entry inh 13µM, MARV entry inh inconclusive (no result: FMDV antiviral)
Cn1c(O)c(C2=c3ccccc3=NC2=O)sc1=Nc1ccc(Cl)cc1	HCMV antiviral -66.6, MARV entry inh inconclusive
O=C(N/N=C/c1cc([N+](=O)[O-])ccc1O)C1CCCCC1	HCMV antiviral -66, Lassa entry inh inconclusive, MARV entry inh inconclusive
Cc1cccc(C)c1NC(=O)C(c1ccccc1OC(F)(F)F)N1CCN(C)CC1 (stereo unspecified)	HCMV antiviral -62.4 (no result: Lassa entry inh, MARV entry inh)
O=C(c1ccc2c(c1)N(Cc1ccc(F)cc1)C(=O)c1ccccc1S2(=O)=O)N1CCC(Cc2ccccc2)CC1	HCMV antiviral -64, Lassa entry inh inconclusive, FMDV antiviral inconclusive, MARV entry inh inconclusive
COc1ccc(C(=O)C(C(=O)Nc2c(C)cccc2C)N(C(=O)Cc2ccc([N+](=O)[O-])cc2)c2ccccc2)cc1 (stereo unspecified)	none (no result: Lassa entry inh, FMDV antiviral, MARV entry inh)
COc1ccc(CN2C(=O)C(n3cccc3)c3cc(F)ccc32)cc1 (stereo unspecified)	none (no result: Lassa entry inh, FMDV antiviral, MARV entry inh)
OC(COCC1COc2ccccc2O1)CN1CCN(c2ccccn2)CC1 (stereo unspecified)	HCMV antiviral -65.7
C=CCOC(=O)C1=C(C)NC(SCC(=O)Nc2ccc(C)c(Cl)c2)=C(C#N)C1c1ccco1 (stereo unspecified)	HCMV antiviral inconclusive, MARV entry inh 10µM
Cc1ccc(Nc2nc(N)nc(CN3CCCCCC3)n2)c(C)c1	none
Cc1cccc(NC(c2ccc(O)cc2)c2ccc3ccc(C)nc3c2O)n1 (stereo unspecified)	Lassa entry inh 21µM
Cc1cccc2c1N(Cc1ccccc1OCCC(C)C)C(=O)C2=O	HCMV antiviral -93.2, Lassa entry inh inconclusive, MARV entry inh inconclusive
CCc1ccc(NC(=O)COC(=O)C2(c3ccc(Cl)cc3)CCCC2)cc1	FMDV antiviral 20µM
Cc1cccc2cc3c(N)c(C#N)sc3nc12	HCMV antiviral -63, MARV entry inh inconclusive
CCCCOc1ccc(CSCCN=C(N)N)cc1	HCMV antiviral -62.1, Lassa entry inh inconclusive, MARV entry inh inconclusive
CCN(CC)CCn1c2ccccc2c2nc3ccc([N+](=O)[O-])cc3cc21	HCMV antiviral -98.3, Lassa entry inh inconclusive, MARV entry inh inconclusive
COc1ccc(-c2nc3ccc(C(=O)NCC(OC)OC)cc3nc2-c2ccc(OC)cc2)cc1	HCMV antiviral -60, FMDV antiviral inconclusive, MARV entry inh inconclusive
COc1cc2c(cc1OC)[C@@]1(c3ccccc3)CCCC[C@H]1[C@@H]2NC(=O)C(F)(F)F	none (no result: HCMV antiviral, Lassa entry inh, FMDV antiviral)
O=C(N/N=C/c1ccc([N+](=O)[O-])o1)C(O)c1ccccc1 (stereo unspecified)	HCMV antiviral -60.4 (no result: Lassa entry inh, MARV entry inh)
O=[N+]([O-])c1cc(C(F)(F)F)cc([N+](=O)[O-])c1NCCNC(=S)Nc1ccc(Cl)c(Cl)c1	HCMV antiviral -92.7, Lassa entry inh inconclusive, MARV entry inh inconclusive
COc1ccc(N(CC(=O)N/N=C/c2ccc(-c3ccc([N+](=O)[O-])cc3)o2)S(=O)(=O)c2ccc(C)cc2)cc1Cl	none
O=S(=O)(c1ccc(Cl)nc1)N1CCC(Cc2ccccc2)CC1	none (no result: Lassa entry inh, MARV entry inh)
CCC(O)(c1ccccc1)C(CN1CCOCC1)c1ccccc1 (stereo unspecified)	none
CCN(C(=O)CN1C(=O)NC2(CCCc3ccccc32)C1=O)c1ccc(F)cc1 (stereo unspecified)	none (no result: Lassa entry inh, MARV entry inh)
Cc1cc(C)c(OCC(=O)Nc2ccc(NC(=O)c3ccco3)cc2)c([N+](=O)[O-])c1	none
Cc1nnc(NC(=O)c2sc3ccccc3c2Cl)s1	Lassa entry inh 11.6µM, MARV entry inh inconclusive
C=CCn1c(O)c(C(C)=Nc2ccc3c(c2)CCC3)c(=O)[nH]c1=O	none
COc1ccc(NC(=O)C2(C)CCN2Cc2csc3ccccc23)cc1OC (stereo unspecified)	FMDV antiviral inconclusive (no result: Lassa entry inh, MARV entry inh)
CC(C)(C)c1cc(C(=O)NNc2cc(C(F)(F)F)ccc2Cl)n(Cc2ccccc2)n1	HCMV antiviral -90, Lassa entry inh inconclusive, FMDV antiviral inconclusive, MARV entry inh inconclusive
O=C(CCNC(=O)C1CCN(S(=O)(=O)c2ccccc2)CC1)NCc1ccc(Cl)cc1Cl	HCMV antiviral -75, FMDV antiviral inconclusive (no result: Lassa entry inh, MARV entry inh)
O=C(Cc1c[nH]c2ccccc12)NCc1ccc(Cl)cc1	none
